Experimental findings from the supplement of paper PMC10933113 are described below.

Structures are written as SMILES. Counter-ions that a name gives are not always drawn. ± gives the uncertainty stated by the source.

The test relates to THP-1. As to the kind of experiment: CD86 surface expression induction over DMSO control (% over DMSO); higher = stronger dendritic cell activation. As to conditions: exposure time: 24 h. The protocol: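 hCLAT-like CD54 and CD86 surface expression on THP1 cells after 24 h exposure at a single concentration (highest non-cytotoxic concentration, or 100-200 µM if not cytotoxic). Flow cytometry (iQue) was run on 5,000 live cells.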
On to `c1ccc(-c2cccc(-c3ccccc3)c2)cc1` [1,1':3',1''-Terphenyl] (200 µM), for which the “CD86 surface expression induction” value turned out to be 17.1 ± 26. As to `CC(C)=CC1C(C(=O)OCc2coc(Cc3ccccc3)c2)C1(C)C` (stereo not given) [Resmethrin] (200 µM), the “CD86 surface expression induction” value was 16.4 ± 4.8. With `NCCc1ccc(O)cc1` [Tyramine] (100 µM), the “CD86 surface expression induction” value is -4.16 ± 4.5. The result for `O=C1C=CC(=O)c2ccccc21` (10 µM) reads 366 ± 22; that for `CCS(=O)(=O)CCSP(=O)(OC)OC` [Demeton-S-methylsulphon] (10 µM), -12.6 ± 14; that for `O=C(N/N=C/c1ccc([N+](=O)[O-])o1)c1cc([N+](=O)[O-])cc([N+](=O)[O-])c1O` [Nifursol] (200 µM), 8.52 ± 13.

Turning to `CC(C)Nc1ccc(Nc2ccccc2)cc1` [N-Isopropyl-N'-phenyl-p-phenylenediamine] (10 µM), the “CD86 surface expression induction” value worked out at 91.4 ± 6.8. The result for `Nc1ccc(N)cc1` [1,4-Benzenediamine] (10 µM) reads 29; that for `Cc1ccc(N=C=O)cc1N=C=O` [Toluene-2,4-diisocyanate] (100 µM), 3.76 ± 8.7; that for `CCC(C)(CC)c1cc(NC(=O)c2c(OC)cccc2OC)on1` [Isoxaben] (200 µM), 0.63 ± 1.4. The result for `OCc1ccco1` [Furfuryl alcohol] (201 µM) reads 5.82 ± 11. The result for `CN(C)c1ccc(N)cc1` [N,N-Dimethyl-p-phenylenediamine] (100 µM) reads 44.5 ± 46; that for `CCCCNC(=O)OCC#CI` [Carbamic acid, butyl-, 3-iodo-2-propynyl ester] (10 µM), -9.06 ± 2.4; that for `CCOP(=S)(OCC)SC(CCl)N1C(=O)c2ccccc2C1=O` (stereo not given) [Dialifor] (100 µM), 0.69 ± 0.85. With `[Cl][Cd][Cl]` [Cadmium II chloride] (200 µM), the “CD86 surface expression induction” value came to 51.1 ± 5.8. Under `O=C1OC(CCN2CCCCC2)OC1(c1ccccc1)c1ccccc1` (stereo not given) [Pipoxolan hydrochloride] (100 µM) stands 98.2 ± 160; under `COP(=S)(OC)Oc1ccc(SC)c(C)c1` [Fenthion] (100 µM), -4.96 ± 3.4; under `O=[N+]([O-])c1cc(C(F)(F)F)c(Cl)c([N+](=O)[O-])c1Cl` [2,4-Dichloro-1,3-dinitro-5-(trifluoromethyl)benzene] (10 µM), 34.2 ± 15. As to `COP(=S)(OC)Oc1nc(Cl)c(Cl)cc1Cl` [Chlorpyrifos-methyl] (200 µM), the “CD86 surface expression induction” value was 17.7 ± 42. Under `CCOCN(C(=O)CCl)c1c(C)cccc1CC` [Acetochlor] (10 µM) stands 90 ± 25; under `C=C1C[C@@H]2[C@H](CC[C@]3(C)C(=O)CC[C@@H]23)[C@@]2(C)C=CC(=O)C=C12` [Exemestane] (100 µM), 12.3 ± 25. The result for `O=C(O)c1ccccc1C(=O)Nc1cccc2ccccc12` [Naptalam*] (200 µM) reads 78.5 ± 110.

As to `Cc1cc(C2CC2)nc(Nc2ccccc2)n1` [Cyprodinil] (200 µM), the “CD86 surface expression induction” value amounted to 44.9 ± 64.

For the compound `Cl/C=C\C[N+]12CN3CN(CN(C3)C1)C2` [Chloroallyl methenamine chloride] (10 µM), the “CD86 surface expression induction” value is -4.14 ± 1.1. For the compound `CCCCOCN(C(=O)CCl)c1c(CC)cccc1CC` [Butachlor] (10 µM), the “CD86 surface expression induction” value was -11.7 ± 10. The result for `CCOP(=S)(OCC)Oc1cnc2ccccc2n1` [Quinalphos] (200 µM) reads -2.83 ± 2.4; that for `O=C(CCl)CCl` [1,3-Dichloropropanone] (200 µM), 16.5 ± 17. The result for `C[C@]12CC[C@H](O)C[C@H]1CC[C@@H]1[C@@H]2C[C@@H](O)[C@]2(C)[C@@H](C3=CC(=O)OC3)CC[C@]12O` [Digoxigenin] (10 µM) reads 46.8 ± 22. As for `c1cc(OCC2CO2)ccc1Cc1ccc(OCC2CO2)cc1` (stereo not given) [Bis[4-(glycidyloxy)phenyl]methane] (100 µM), the “CD86 surface expression induction” value is 7.56 ± 6.6. As for `Cc1ccc2c(c1N)C(=O)c1ccccc1C2=O` [1-Amino-2-methylanthraquinone] (100 µM), the “CD86 surface expression induction” value turned out to be 102 ± 24. The result for `c1cc(OCC2CO2)cc(OCC2CO2)c1` (stereo not given) [Diglycidyl resorcinol ether (DGRE)] (10 µM) reads -10.6 ± 5. Under `CCNc1nc(NC(C)(C)C)nc(SC)n1` [Terbutryn] (100 µM) stands 0.6 ± 2.4. The result for `CN(C)S(=O)(=O)N(SC(F)(Cl)Cl)c1ccccc1` [Dichlofluanid] (10 µM) reads 88.09 ± 0.57.

Take `Nc1ccc2ccccc2c1` [2-Naphthylamine] (100 µM): the “CD86 surface expression induction” value was found to be 68.7 ± 65. For the compound `COc1ccc(O)c(C(C)(C)C)c1` [2-tert-Butyl-4-methoxyphenol] (200 µM), the “CD86 surface expression induction” value is -4.34 ± 6.1. The result for `CC(COc1ccc(Oc2ccccc2)cc1)Oc1ccccn1` (stereo not given) [Pyriproxyfen] (200 µM) reads -0.44 ± 4.1. Under `CCOC(=O)CC(SP(=S)(OC)OC)C(=O)OCC` (stereo not given) [Malathion] (100 µM) stands -0.63 ± 4.7; under `Nc1ccc(Cl)cc1Cl` [2,4-Dichloroaniline] (200 µM), -3.25 ± 7.7. The result for `CN1C[C@H](C(=O)N[C@]2(C)O[C@@]3(O)[C@@H]4CCCN4C(=O)[C@H](Cc4ccccc4)N3C2=O)C=C2c3cccc4[nH]cc(c34)C[C@H]21` [Ergotamine D-tartrate*] (79 µM) reads 63 ± 77; that for `COP(=O)(OC)OC(Br)C(Cl)(Cl)Br` (stereo not given) [Naled] (100 µM), 30.5 ± 5.4.
